Hits are enriched below; roughly 1.7% of the tested compounds scored in any of these assays.
HDAC3 inhib – inhibitors of human histone deacetylase 3 | O15379 | recombinant HDAC3, fluorogenic peptide/trypsin coupled, fluorescence | inhibition, % at 8.3 µM | 320,000 tested, 0.15% active | AID 2718; in the data active means inhibition above about 26%, passing the limit was not always enough
CTSL1 counter – counter-screen for PFM18AAP inhibitors: inhibitors of F. hepatica cathepsin L1 | inhibition, % at 5.96 µM | recombinant F. hepatica cathepsin L1, Z-Leu-Arg-MCA fluorescence | 300,000 tested, 0.49% active;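 active means inhibition above the mean of all tested compounds plus 3 SD, set per screening campaign, cut at about 17% in these data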
LANA-H2A inh – blocks KSHV LANA binding to histone H2A/H2B; Q9QR71; 320,000 tested, 0.6% active; inhibition, % (concentration not given with the values); cell-free LANA-H2A/H2B peptide, fluorescence polarization; AID 2629; in the data active means inhibition mostly above about 10%, no sharp cut-off; inactive means mostly below about 6.7%
HTR2A ag – agonists of mouse serotonin 5-HT2A receptor (HTR2A); CHO-K1 mHTR2A beta-arrestin complementation, luminescence; percent of 30 µM serotonin response; P35363; AID 624169; activation, % at 7.6 µM; 360,000 tested, 0.66% active;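 active means activation above a run cutoff, the mean activation of all tested compounds plus 3 SD, cut at about 14% in these data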
MOR ag counter – OPRM1 agonism in mouse HTR2A counterscreen; shares compounds with HTR2A ag; U2OS OPRM1 beta-arrestin PathHunter, luminescence; DMSO 0%, DAMGO 9.3 µM 100%; activation, % at 9.3 µM; 2,300 tested, 5.3% active;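 active means mean activation above the mean of DMSO-only wells plus 3 SD, cut at about 0.5% in these data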
Target sequence (P35372 whole entry, looked up): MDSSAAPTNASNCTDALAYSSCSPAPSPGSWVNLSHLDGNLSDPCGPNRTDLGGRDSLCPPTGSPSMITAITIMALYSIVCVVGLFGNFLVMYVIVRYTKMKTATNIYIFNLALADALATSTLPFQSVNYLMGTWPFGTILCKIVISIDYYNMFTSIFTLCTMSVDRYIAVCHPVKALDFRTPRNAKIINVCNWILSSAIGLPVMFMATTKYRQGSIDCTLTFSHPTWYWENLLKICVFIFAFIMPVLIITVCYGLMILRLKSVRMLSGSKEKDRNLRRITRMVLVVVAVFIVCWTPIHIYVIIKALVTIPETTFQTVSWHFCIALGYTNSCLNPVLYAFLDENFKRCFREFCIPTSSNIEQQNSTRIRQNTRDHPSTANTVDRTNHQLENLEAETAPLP
HTR2A ag conf – confirmation of mouse HTR2A serotonin receptor agonists; shares compounds with HTR2A ag; CHO-K1 PathHunter beta-arrestin recruitment, luminescence; DMSO 0%, 30 µM serotonin 100%; activation, % at 7.6 µM; 2,300 tested, 19% active;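 active means mean activation across triplicates above the hit threshold derived in the original primary screen, cut at about 15% in these data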
Of the large screens only hits and unclear results are named; the others gave an inactive call (follow-up assays come after a bar, where shown).

COC(=O)CNc1n[nH]c(=S)[nH]c1=O	HTR2A ag 17 | MOR ag counter inactive | HTR2A ag conf inactive
CCOC(=O)CNS(=O)(=O)c1cc(-c2nnc(Nc3ccc4c(c3)OCO4)c3ccccc23)ccc1C	HTR2A ag 17 | MOR ag counter inactive | HTR2A ag conf inactive
CCN(CC)S(=O)(=O)c1cc(NC(=O)CN2CCN(c3ccccn3)CC2)ccc1C	HTR2A ag 32 | MOR ag counter inactive | HTR2A ag conf 94
Cc1cccc(OCC(=O)Nc2nnc(S(=O)(=O)N3CCC(C)CC3)s2)c1	HTR2A ag 17 | MOR ag counter inactive | HTR2A ag conf inactive
CCC(=O)N1CCCc2cc(S(=O)(=O)N3CCN(c4ccccn4)CC3)ccc21	none
CN(CC(=O)Nc1ccc(N2CCOCC2)cc1)C(=O)COc1ccccc1F	none
CC(=O)N1CCN(C(=O)c2ccc(S(=O)(=O)Nc3ccccc3Cl)cc2)CC1	HTR2A ag 16 | MOR ag counter 0.9 | HTR2A ag conf inactive
O=C(Nc1ccc(Cl)cc1)c1ccco1	HTR2A ag 15 | MOR ag counter inactive | HTR2A ag conf inactive
COc1cc2c(cc1OC)[C@@H]1Cc3cc4c(cc3[C@H](C2)N1C)OCO4	HDAC3 inhib 34, HTR2A ag 18 | MOR ag counter inactive | HTR2A ag conf inactive
CN1CCN(Cc2coc3c(Cl)cc(Cl)cc3c2=O)CC1	none
Fc1ccccc1CN1CCN(c2ncccn2)CC1	HTR2A ag 26 | MOR ag counter inactive | HTR2A ag conf 121
COc1ccccc1C1CC(=O)Nc2c1c(=O)n(C)c(=O)n2C (configuration not stated)	HTR2A ag 14 | MOR ag counter inactive | HTR2A ag conf inactive
CC(=O)Nc1ccc(N(C(=O)c2ccccn2)C(C(=O)NC2CCCCC2)c2ccc(F)cc2)cc1 (configuration not stated)	none
O=C(N[C@H](CO)c1ccccc1)[C@H]1O[C@@H](n2ccc(=O)[nH]c2=O)[C@H](O)[C@@H]1O	HTR2A ag 15 (no result: HDAC3 inhib, CTSL1 counter, LANA-H2A inh) | MOR ag counter inactive | HTR2A ag conf inactive
CC(OC(=O)C1CCCC1)C(=O)Nc1ccc(S(N)(=O)=O)cc1 (configuration not stated)	none
CC(C)=CC(=O)N1CCCC(N2CCN(c3ccccc3C)CC2)C1 (configuration not stated)	none
O=C1NC[C@@H](CCCCN2C[C@H](Cc3ccccc3)N(CCC3CCCCC3)C(=O)C2=O)N(Cc2ccccc2)C1=O	HTR2A ag 15 (no result: HDAC3 inhib, CTSL1 counter, LANA-H2A inh) | MOR ag counter inactive | HTR2A ag conf inactive
Cc1cccc(Nc2nnc(SCC(=O)c3c(N)n(C4CC4)c(=O)[nH]c3=O)s2)c1	none (no result: CTSL1 counter)
CCOC(=O)C1(Cc2cccc(Cl)c2)CCCN(C(=O)c2ccco2)C1 (configuration not stated)	none
COC(=O)c1ccccc1-c1cn(C)c2ccccc2c1=O	none
Cc1nc(NC(=O)c2ccccc2)sc1-c1cc(C(=O)O)nn1Cc1ccccc1	none (no result: HDAC3 inhib, CTSL1 counter, LANA-H2A inh)
Cc1ccc(NC(=O)c2ccc(OC(=O)c3ccco3)cc2)cc1	HTR2A ag 18 | MOR ag counter inactive | HTR2A ag conf inactive
COC(=O)c1ccn(CSc2cc(Cl)ccc2Cl)n1	HTR2A ag 21 (no result: CTSL1 counter, LANA-H2A inh) | MOR ag counter 0.6 | HTR2A ag conf inactive
COCCCN1C(=O)C(=O)/C(=C(/O)c2ccc(S(=O)(=O)N3CCOCC3)cc2)C1c1ccc(C)cc1 (configuration not stated)	HTR2A ag 18 | MOR ag counter inactive | HTR2A ag conf inactive
Cc1ccc(CONS(=O)(=O)c2cc(C)ccc2C)cc1	none (no result: CTSL1 counter, LANA-H2A inh)
CCC(C(=O)OCC(=O)c1c(N)n(CC(C)C)c(=O)n(C)c1=O)c1ccccc1 (configuration not stated)	none
CCc1nnc(NC(=O)CCC(=O)N2CCN(Cc3ccccc3)CC2)s1	HTR2A ag 16 | MOR ag counter inactive | HTR2A ag conf inactive
O=C(/C=C/c1ccccc1)NC(NC(=S)Nc1cccc(O)c1)C(Cl)(Cl)Cl (configuration not stated)	none
COc1ccccc1NC(=O)CN1CCN(c2ccccn2)CC1	HTR2A ag 16 | MOR ag counter inactive | HTR2A ag conf 37
COc1cc(C2C(C#N)=C(N)N(N(C)C)C3=C2C(=O)CC(C)(C)C3)cc(OC)c1OC (configuration not stated)	none
CCN(CC)C(=O)CCNS(=O)(=O)c1ccc(C)cc1	HTR2A ag 15 | MOR ag counter inactive | HTR2A ag conf inactive
COc1ccc(NC(=O)N2CCCC(C(=O)Nc3cccc(C)c3C)C2)cc1 (configuration not stated)	HTR2A ag 16 | MOR ag counter inactive | HTR2A ag conf inactive
Cc1ccc([C@@H]2[C@@H]3C(=O)N(C)C(=O)[C@@H]3[C@]3(C)C(=O)N(Cc4ccccn4)CC(=O)N23)o1	HTR2A ag 17 | MOR ag counter inactive | HTR2A ag conf inactive
Cc1ccc(NC(=O)COC(=O)CN2C(=O)NC(C)(C)C2=O)cc1S(=O)(=O)N1CCOCC1	HTR2A ag 24 | MOR ag counter inactive | HTR2A ag conf inactive
O=C(NC1CCC(CC2CCC(NC(=O)C(Cl)Cl)CC2)CC1)C(Cl)Cl (configuration not stated)	none
CSCCC(=O)N1CC[C@@H](N2CCN(c3ccccc3F)CC2)[C@H](O)C1	HTR2A ag 15 | MOR ag counter inactive | HTR2A ag conf 45
Cc1ccc(C)c(S(=O)(=O)N2CCN(c3ncccn3)CC2)c1	none
COc1cc(Br)cc(CN2CCN(c3ncccn3)CC2)c1O	HTR2A ag 33 (no result: CTSL1 counter) | MOR ag counter inactive | HTR2A ag conf 106
CN(C(=O)c1cccc(NC(=O)Cc2ccc(NC(=O)C3CCCN(C(=O)CCc4ccccc4)C3)cc2)c1)C1CC1 (configuration not stated)	HTR2A ag 16 (no result: HDAC3 inhib, CTSL1 counter, LANA-H2A inh) | MOR ag counter 1.1 | HTR2A ag conf inactive
CC(=O)N1CCN(S(=O)(=O)c2cccc(C(=O)OCc3cccc(F)c3)c2)CC1	none (no result: CTSL1 counter)
Nc1nnc(SCC(=O)c2ccc([N+](=O)[O-])cc2)s1	none
COc1ccc(Cl)cc1NC(=O)C(=O)N/N=C/c1cc(C)n(-c2ccc(C)cc2)c1C	HTR2A ag 18 | MOR ag counter inactive | HTR2A ag conf inactive
Cc1ccc(C)c(N2CCN(S(=O)(=O)c3ccc4c(c3)CCN4C(=O)CCC(=O)O)CC2)c1	none
O=C(c1ccc(Cl)c(S(=O)(=O)NCc2ccccc2)c1)N1CCN(c2ccccn2)CC1	none
CC(OC(=O)Cc1ccc(Br)cc1)C(=O)NC1CCCCC1C (configuration not stated)	none
CCCCN(C)CC(O)Cn1cc(/C=C/C(=O)c2ccc(OCC)cc2)c2ccccc21 (configuration not stated)	none (no result: HTR2A ag)
Cc1ccc(NC(=O)CN2CCN(c3ccccn3)CC2)cc1S(=O)(=O)N(C)C	HTR2A ag 51 | MOR ag counter inactive | HTR2A ag conf 118
CC(=O)N1CCc2cc(S(=O)(=O)CCC(=O)NCCc3ccc(Cl)cc3)ccc21	none
Cc1ccc(CN2CCN(c3ccccc3)CC2)o1	none
CN(Cc1ccccc1)CC(O)COc1ccc(CNCCOc2cccnc2)cc1 (configuration not stated)	HTR2A ag 18 | MOR ag counter inactive | HTR2A ag conf 38
CC(=O)CC(C)(C)Nc1nc2ccc([N+](=O)[O-])cc2o1	none
Cc1ccc(C)c(CN2CCC(CNC(=O)Nc3ccc(F)c(Cl)c3)CC2)c1	none
COC(=O)c1ccccc1NC(=O)CCn1c(=O)oc2ccccc21	none

Source: PubChem BioAssay
